activity, negative = inhibition and Potency data for 22 compounds are collected here from PubChem BioAssay (NCATS).

Values joined by “and” are separate entries in the source; they are usually repeats but may differ in a detail not shown here. Equal entries are not always repeated. Records with an inconclusive call do not appear. A number with no mark means an inactive call. Active and inactive are the calls of the source. Calls come from the whole dose curve; as a rule, active = well fitted inhibition curve with a large enough effect; inconclusive = small, poorly fitted or top-dose-only effect; inactive = flat fitted curve, though single readings scatter.
Potency is the fitted concentration of half-maximal effect.

One experiment in a line: qHTS profiling for inhibitors of Plasmodium falciparum proliferation (AID 504749).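 For activity, negative = inhibition: 0% = DMSO vehicle and full inhibition = artemisinin control.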 Note: nearly all actives have a fitted effect of over 60% in size. As to conditions: P. falciparum in erythrocytes, SYBR Green DNA, 72 h; at 28.7 µM (top of the series); parasite line B. The method, boiled down: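 Infected RBCs, 0.3% parasitemia/2.5% Hct final; cpd 72 h, 37 C, 5% CO2; lysis buffer with saponin/triton/SYBR Green I, o/n RT dark; FI 485/535; norm. to artemisinin (0.29 uM) and DMSO.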
For the compound `S=P(N1CC1)(N1CC1)N1CC1`, the activity, negative = inhibition was -0.221%.

Take `COc1ccc(-c2ccc3cc(C(=O)O)ccc3c2)cc1C12CC3CC(CC(C3)C1)C2`: the activity, negative = inhibition was 6.13%.

Take `CNNCc1ccc(C(=O)NC(C)C)cc1`: the activity, negative = inhibition was -2.63%.

On to `CCc1cc(C(N)=S)ccn1`, for which the activity, negative = inhibition is 3.61%.

Regarding `CC(C)Cn1cnc2c(N)nc3ccccc3c21`, the activity, negative = inhibition is -10.9%.

Take `CCCc1nc(C)c2c(=O)[nH]c(-c3cc(S(=O)(=O)N4CCN(CC)CC4)ccc3OCC)nn12`: the activity, negative = inhibition was -10.2%.

As to `Cc1nnc(NS(=O)(=O)c2ccc(N)cc2)s1`, the activity, negative = inhibition is 11.3%.

As to `Nc1nc(N)c2nc(CNc3ccc(C(=O)NC(CCC(=O)O)C(=O)O)cc3)cnc2n1` (configuration not stated), the activity, negative = inhibition is -5.01%.

Take `CC(C)NCC(O)c1ccc(NS(C)(=O)=O)cc1` (configuration not stated): the activity, negative = inhibition is 9.61% and 12.6%.

As to `CC(C)OC(=O)C(C(=O)OC(C)C)=C1SC=CS1`, the activity, negative = inhibition was 16.3%.

For `CC[C@H](C)C(=O)O[C@H]1C[C@@H](C)C=C2C=C[C@H](C)[C@H](CC[C@@H]3C[C@@H](O)CC(=O)O3)[C@H]21`, the activity, negative = inhibition is -31.4%.

In the case of `O=c1cc(O)c(Cl)c[nH]1`, the activity, negative = inhibition is 8.72%.

Regarding `CC(=O)Oc1ccccc1C(=O)Nc1ncc([N+](=O)[O-])s1`, the activity, negative = inhibition was 8%.

On to `CNC1CCCN(c2c(F)cc3c(=O)c(C(=O)O)cn(C4CC4)c3c2OC)C1` (configuration not stated), for which the activity, negative = inhibition was 5%.

The same experiment, now with this note: P. falciparum in erythrocytes, SYBR Green DNA, 72 h; parasite line A.
Consider `COc1cc([C@@H]2c3cc4c(cc3[C@H](O)[C@H]3COC(=O)[C@H]23)OCO4)cc(OC)c1OC`, for which the Potency is 8.91 µM (active).

As to `COc1ccc2cc3[n+](cc2c1OC)CCc1cc2c(cc1-3)OCO2`, the Potency is 0.447 µM (active).

Turning to `N=C(N)c1ccc(OCCCCCOc2ccc(C(=N)N)cc2)cc1`, the Potency was 1 µM (active).

Turning to `COc1cc2c(Nc3ccc(Br)cc3F)ncnc2cc1OCC1CCN(C)CC1`, the Potency is 1.78 µM (active).

Turning to `COc1cc(NCc2ccc3nc(N)nc(N)c3c2C)cc(OC)c1OC`, the Potency was 0.0035 µM (active).

As for `CCCCOc1ccc(CC(=O)NO)cc1`, the Potency is 1.12 µM (active).

Still in this experiment, the particulars now being: P. falciparum in erythrocytes, SYBR Green DNA, 72 h; parasite line B.
Turning to `COc1cc([C@@H]2c3cc4c(cc3[C@H](O)[C@H]3COC(=O)[C@H]23)OCO4)cc(OC)c1OC`, the Potency was 8.91 µM (active).

`COc1ccc2cc3[n+](cc2c1OC)CCc1cc2c(cc1-3)OCO2`: the Potency is 1.26 µM (active).

Turning to `N=C(N)c1ccc(OCCCCCOc2ccc(C(=N)N)cc2)cc1`, the Potency was 2.24 µM (active).

Take `Oc1c(Cl)cc(Cl)c2cccnc12`: the Potency was 10 µM (active).

`COc1cc2c(Nc3ccc(Br)cc3F)ncnc2cc1OCC1CCN(C)CC1`: the Potency was 1 µM (active).

Regarding `C1CCC(C(CC2CCCCN2)C2CCCCC2)CC1` (configuration not stated), the Potency is 8.91 µM (active).

Take `COc1cc(NCc2ccc3nc(N)nc(N)c3c2C)cc(OC)c1OC`: the Potency was 0.0071 µM (active).
